Values joined by “and” are separate entries in the source; they are usually repeats but may differ in a detail not shown here. Equal values may be shown once.
Experiment: qHTS profiling of the MIPE4 collection as inhibitors of Plasmodium falciparum (DD2) proliferation (Rep 2) (AID 743346)
Conditions: P. falciparum Dd2 in erythrocytes, SYBR Green DNA, 72 h; at 9.64 µM (top of the series)
From the text: Plasmodium falciparum is a virulent malarial parasite that kills 1-2 million people worldwide each year. Transmitted by mosquitoes, the sporozoite form of the parasite enters the blood stream to infect hepatocytes, where they become merozoites that infect red blood cells (erythrocytes). Within erythrocytes, merozoites begin a […] cycle of growth and division, after which the parasite is released to infect new red blood cells. Gametocytes, which form within erythrocytes as well, circulate in the bloodstream and are ingested by the mosquito, thereby completing the life cycle. To profile malarial isolates for differential chemical responses and to identify inhibitors of malarial growth, an assay that measures P. falciparum growth and replication within erythrocytes was employed. This assay uses a DNA binding fluorescent dye (SYBR Green) to detect parasite DNA following cell lysis. Because mature erythrocytes lack DNA, only Plasmodium-derived DNA is detected.
The SYBR Green viability assay was adapted from a method described previously (Plouffe et al., 2008). For screening 3 ul culture medium was dispensed into 1536 well black clear bottom plates (Aurora Biotechnologies) using a Multidrop Combi (Thermo Fisher Scientific Inc.), 23 nL compounds in DMSO were added by a pin tool (Kalypsys), and 5 ul of erythrocytes infected with P. falciparum (0.3% parasitemia, 2.5% hematocrit final concentration) were added. The plates were incubated at 37 C in a humidified incubator in 5% CO2 for 72 h, and 2 ul lysis buffer (20 mM Tris HCl, 10 mM EDTA, 0.16% saponin, 1.6% triton X, 10X SYBR Green I supplied as 10,000X […] by Invitrogen) was added to each well. The plates were mixed for 25 sec with gentle shaking and incubated overnight at room temperature in the dark. The following morning, fluorescence intensity at 485(14) nm excitation and 535(25) nm emission wavelengths was measured on an EnVision (Perkin Elmer) plate reader. Plate reads were normalized relative to the control inhibitor (0.29 uM artemisinin) and vehicle (DMSO) wells present on each plate and then corrected by an algorithm using vehicle-only control plates at the beginning and end of the compound plate stack.

SMILES | parasite growth, % of control (lower = inhibition)
C[C@H]1C[C@@H]2[C@@H]([C@@H](O)C[C@@]3(C)[C@H]2CC[C@]3(O)C(=O)CO)[C@@]2(C)C=CC(=O)C=C12 | 62.6%

Same assay, conditions: P. falciparum Dd2 in erythrocytes, SYBR Green DNA, 72 h; at 28.5 µM

SMILES | parasite growth, % of control (lower = inhibition)
C[C@H]1C[C@@H]2[C@@H]([C@@H](O)C[C@@]3(C)[C@H]2CC[C@]3(O)C(=O)CO)[C@@]2(C)C=CC(=O)C=C12 | 62.7%

Same assay, conditions: P. falciparum Dd2 in erythrocytes, SYBR Green DNA, 72 h; at 28.5 µM unless noted

SMILES | parasite growth, % of control (lower = inhibition)
COc1cc(C(=O)N2CCC(N3CCN(C)CC3)CC2)ccc1Nc1ncc2c(n1)N(C)c1ccccc1C(=O)N2C | 19.7%
CC[C@@H]1C(=O)N(C)c2cnc(Nc3ccc(C(=O)NC4CCC(N5CCN(CC6CC6)CC5)CC4)cc3OC)nc2N1C(C)C (stereo not given in full) | 17.4%
COc1cc(-c2nn(C3CCC(N4CCN(C(C)=O)CC4)CC3)c3ncnc(N)c23)ccc1NC(=O)c1cc2ccccc2n1C (stereo not given) | 20.7%
Cc1cnc(Nc2ccc(F)cc2Cl)nc1-c1c[nH]c(C(=O)N[C@H](CO)c2cccc(Cl)c2)c1 | 12.8%
CN[C@H]1CCc2cc(OC)c(OC)c(OC)c2-c2ccc(OC)c(=O)cc21 | 47.1%
COc1cc(C(=O)NS(=O)(=O)c2ccccc2C)ccc1Cc1cn(C)c2ccc(NC(=O)OC3CCCC3)cc12 | 16.7%
Cc1ccc(C(=O)Nc2ccc(CN3CCN(C)CC3)c(C(F)(F)F)c2)cc1C#Cc1cnc2cccnn12 | 13%
Cc1c(CN2CCN(S(C)(=O)=O)CC2)sc2c(N3CCOCC3)nc(-c3cnc(N)nc3)nc12 | 18.4%
COCCOc1ccc2c(c1)ncn2-c1ccc2cccc(N3CCC(N)CC3)c2n1 | 13.1%
NC(=O)Nc1cc(-c2cccc(F)c2)sc1C(=O)N[C@H]1CCCNC1 | 15.5%
CC1COC2(CCN(c3nc(=O)c4cc(C(F)(F)F)cc([N+](=O)[O-])c4s3)CC2)O1 (stereo not given) | 33.5%
CC(=O)OCCN1C(=O)c2c(C)nc3ccc(S(=O)(=O)N4CCOCC4)cc3c2C1=O | 86.6%
O=C(C=Cc1cccnc1)NCCCCC1CCN(C(=O)c2ccccc2)CC1 | 51%
Cc1ccc(S(=O)(=O)Nc2cc(Cl)ccc2C(=O)Nc2nc(-c3ccccc3)cs2)cc1 | 21.2%
CC1=C(CO)C(=O)O[C@@H]([C@@H](C)[C@H]2CC[C@H]3[C@@H]4C[C@H]5O[C@]56[C@@H](O)C=CC(=O)[C@]6(C)[C@@H]4CC[C@]23C)C1 | 7.54%
Cc1ccc(-c2ncn(-c3ccc(Nc4nccc(-c5cccc(N6CCOCC6)c5)n4)cc3)n2)cn1 | 11.5%
CCOc1cc2ncc(C#N)c(Nc3ccc(F)c(Cl)c3)c2cc1NC(=O)C=CCN(C)C | 9.55%
C=C1C(=CC=C2CCCC3(C)[C@@H]([C@H](C)C=CC=CC(O)(CC)CC)CC[C@@H]23)C[C@@H](O)C[C@@H]1O (stereo not given in full) | 12.7%
CCn1cc(-c2ccnc3[nH]c(-c4cccc(CN(C)C)c4)cc23)c(-c2ccc(NC(=O)N(C)C)cc2)n1 | 9.35%

SMILES | parasite growth, % of control (lower = inhibition)
Cn1cc(-c2ccncc2)c(-c2ccc(OCc3ccc4ccccc4n3)cc2)n1 | 82.2%
Cc1cc(Nc2ncnc3ccc(-c4ccc(CNCCS(C)(=O)=O)o4)cc23)ccc1Oc1ccn2ncnc2c1 | 7.94%
N#CCNC(=O)c1ccc(-c2ccnc(Nc3ccc(N4CCOCC4)cc3)n2)cc1 | 13.1%
Cc1cn(-c2cc(NC(=O)c3ccc(C)c(Nc4nccc(-c5cccnc5)n4)c3)cc(C(F)(F)F)c2)cn1 | 27.3%
COc1ccc2c(OCc3nnc4ccc(-c5ccccc5)nn34)ccnc2c1 | 67%
O=C(NCCS(=O)(=O)c1ccc(C(F)(F)F)cn1)c1ccc(Cl)cc1 | 82.3%
O=C(O)Cn1nnc(-c2cc(N3CCC(Oc4cc(F)ccc4Br)CC3)no2)n1 | 83.7%
O=C(c1cncc(Br)c1)N1CCC(N2CCCC2)CC1 | 80.8%
COc1c(N2C[C@@H]3CCCN[C@H]3C2)c(F)cc2c(=O)c(C(=O)O)cn(C3CC3)c12 | 31.4% and 104%
CC(C)(C)c1cc(C(C)(C)C)c(NC(=O)c2c[nH]c3ccccc3c2=O)cc1O | 88.9%
Nc1ccc(C(=O)c2cc3c(ccc4ccccc43)[nH]2)cc1 | 118%
O=C1CCC[C@@H]2[C@H]3CCC[N+]4([O-])CCC[C@@H](CN12)[C@@H]34 (stereo not given in full) | 61.6%
CCCCc1nc2cc(C=CC(=O)NO)ccc2n1CCN(CC)CC | 7.61%
CC(C)(C)OC(=O)Nc1ccc(-c2cc(C(=O)NCCCCCCC(=O)NO)no2)cc1 | 12.7%
CC(C)c1ccc(Cn2ccc3c4c(N)nc(NC5CC5)nc4ccc32)cc1 | 15.1%
CN(C)CCCN=c1c2ccccc2n(C)c2[nH]c(=O)n(C)c(=O)c12 | 9.14%
CN1c2cc(O)c(N=NC(N)=O)cc2CC1S(=O)(=O)O (stereo not given) | 19.7%
CC=CC1=C(C(=O)O)N2C(=O)[C@H](NC(=O)[C@H](N)c3ccc(O)cc3)[C@@H]2SC1 | 99.4%
COc1c(OCCCN2CCOCC2)ccc2c3n(c(=NC(=O)c4cnc(N)nc4)nc12)CCN3 | 16.8% [at 9.64 µM]

From PubChem BioAssay (NCATS)
